Test results from PubChem BioAssay AID449762 (Southern Research Specialized Biocontainment Screening …, 2010).
Among all 330,000 compounds or so, about 1,900 (0.58%) were called active. About 4% were inconclusive and are not listed. These entries were drawn from the full list. Measured potencies and affinities stand elsewhere. Values without a mark were called inactive. Rule as the data show it: inconclusive = inhibition above about 70% without an active follow-up result; inactive = below that.

test: M. tuberculosis growth inhibition, HTS (AID 449762);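 also: bacterial growth assessed after seven days of incubation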; conditions: M. tuberculosis H37Rv growth inhibition, 7H9 media; at 25 µM; stronger effect = higher value

SMILES	inhibition [%]
N#CCCCCn1c(-c2cncs2)nc2ccccc21	-10.4
Oc1ccc(C=NCCc2ccccc2)cc1	0.33
CCSc1nc2ccccc2n1Cc1cccc([N+](=O)[O-])c1	-1.33
CCCCOc1ccc(C(=O)Oc2cccnc2)cc1	50
Cc1ccc(OC(=O)c2ccc(C)c(C)c2)cn1	38.4
CO/N=C/C(C#N)=C/c1ccc(OC)c(OC)c1	2.72
CCCCn1c2ccccc2c2cc(CC(N)=O)ccc21	2.07
O=C(CCC(=O)OCc1ccc(Br)cc1)Nc1ccccc1	-10.8
O=C(CNC(=O)c1ccco1)OCc1ccc(C(=O)c2ccccc2)cc1	14.1
COc1ccc(CCNC(=O)c2ccc(Cl)cc2)cc1	15.5
O=C(CNC(=O)c1ccco1)NCC(=O)OCc1ccc(C(=O)Oc2ccc(Cl)cc2)cc1	-2.15
COc1ccc(NC(=O)CCC(=O)OCc2ccc(C(=O)Oc3ccc(Cl)cc3)cc2)cc1	-10.2
COc1ccc(C(=O)NCC(=O)NCC(=O)OCc2ccc(Cl)cc2)cc1	8.99
O=C1CN(C(=O)CSc2ccc(-c3ccc(F)cc3)nn2)c2ccccc2N1	-6.46
Cc1ccnc(N=Cc2nc(-c3ccccc3Br)oc2O)c1	2.41
Cc1nc(CCNC(=O)c2cc(COc3ccc(F)cc3Cl)on2)sc1C	12.2
COc1ccc(-c2nc3c(c(=O)[nH]c(=O)n3Cc3ccccc3)n2CCO)cc1	-6.32
CCCOc1ccc(-c2nc3c(c(=O)[nH]c(=O)n3Cc3ccccc3)n2CCO)cc1OCC	-0.79
CC(C)c1nc2ccc(Br)cn2c1NC1CCCC1	-4.28
CC(Sc1nnc(N)s1)C(=O)NNC(=O)c1cccc(Cl)c1 (stereo unspecified)	0.75
CC1(C)C=Cc2c(ccc3c2OC[C@@H](c2ccc(O)cc2O)C3)O1	4.54

SMILES	inhibition [%]
CC1(C)C=Cc2c(ccc3c2OC[C@H](c2ccc(O)cc2O)C3)O1	9.89
COc1cccc(C(=O)NC(=S)N2c3ccccc3CC2C)c1OC (stereo unspecified)	-5.31
CC1Cc2ccccc2N1C(=S)NC1CCCC1 (stereo unspecified)	-1.79
O=C(Nc1ccccc1N1CCCCC1)c1cccc(Cl)c1	8.39
CCC(C)c1ccc(S(=O)(=O)N2CCN(CC(O)CN3CCOCC3)CC2)cc1 (stereo unspecified)	-16.5
CCCOc1ccc(-c2cn3ccccc3n2)cc1[N+](=O)[O-]	2.24
COc1ccc2c(c1)CC/C(=C/c1cc(OC)c(OC)c(OC)c1)C2=O	50
COc1ccc2c(c1)C(=O)/C(=C/C=C/c1ccccc1)CC2	6.15
CC1CCCN(CCCNC(=O)c2ccc(NC(=O)C3=CSCCO3)cc2)C1 (stereo unspecified)	-0.6
O=C(Nc1ccc(C(=O)NCCCN2CCN(c3ccccc3)CC2)cc1)C1=CSCCO1	4.06
CC(=O)Nc1ccc(NC(=O)CCCSc2nc3ccccc3s2)cc1	0.37
COCC(C)n1c(-c2ccc3c(c2)NC(=O)CO3)csc1=Nc1ccc(OC(F)F)cc1 (stereo unspecified)	5.17
COCCN=c1scc(-c2ccc3c(c2)NC(=O)CO3)n1/N=C(\C)c1ccc(O)cc1	6.92
CC(=O)N1CCN(S(=O)(=O)c2cccc(C(=O)NC3CCCC3)c2)CC1	-8.08
O=C(Nc1ccccc1C1CC1)c1cccs1	-3.36
CCc1cccc2c(C(=O)CN3C(=O)NC4(CCCCCC4)C3=O)c[nH]c12	-3.22
CN(Cc1cn(C)nc1-c1ccc(Oc2ccccc2)cc1)CC1COCCO1 (stereo unspecified)	8.39
O=C(CN1C(=O)/C(=C/c2ccccc2F)Sc2ccccc21)NCc1cccnc1	14.8
O=C(NCc1cccnc1)c1ccc(Cl)c(Cl)c1	3.71
CC(C)CCNC(=O)Cc1csc(-c2ccccc2)n1	-12
COc1ccc(CC(NC(C)=O)C(=O)NC2CCN(c3c4c(nc5ncnn35)CCC4)CC2)cc1 (stereo unspecified)	-5.34

SMILES	inhibition [%]
Cc1ccc(OCC(=O)NC(C)c2ccc(Cl)c(Cl)c2)c([N+](=O)[O-])n1 (stereo unspecified)	-3.43
CC(=O)NC(C)c1ccc(Cl)c(Cl)c1 (stereo unspecified)	7.59
CCOC(=O)Cc1csc(NS(=O)(=O)Cc2ccccc2)n1	-4.69
Cc1ccc2cccc(OCC(=O)NCCC3=CCCCC3)c2n1	37.1
Cc1ccc(C(=O)N/C(=C\c2cccs2)C(=O)N2CCN(C)CC2)cc1C	0.74
CN1C(=O)[C@H]2[C@@H](/C=C/c3ccccc3)N3C(=O)CN(Cc4ccccn4)C(=O)[C@@]3(Cc3ccccc3)[C@H]2C1=O	-6.69
COc1ccc2nc(C3CCCCC3)nc(C3CCCCC3)c2c1	0.84
COc1ccc(-c2nc(C3CCCCC3)c3cc(OC)ccc3n2)cc1	8.29
O=C(NCCC1=CCCCC1)C1CCN(S(=O)(=O)c2ccccc2C(F)(F)F)CC1	-3.46
COCCOc1cc(NC(=O)c2ccccc2)c(Cl)cc1Cl	15
Nc1c(-c2ccc(Cl)cc2)cnc2c(-c3ccccc3)cnn12	-2.52
CC(=O)c1cnc2c(-c3ccc(Cl)cc3)cnn2c1C	-5.22
COc1ccccc1NC(=O)CSc1nc2ccccc2c(=O)n1C	0.03
COc1ccc(-c2nn(-c3ccccc3)cc2CNC(=O)c2cccc([N+](=O)[O-])c2)cc1	8.99
c1cncc(-c2ccc3ncnc(NCc4cccs4)c3c2)c1	0.82
CCOC(=O)N1CCN(CCC(=O)Nc2ccc(OC(F)(F)F)cc2)CC1	18.8
Cc1ccc(CNC(=O)NC2CCCCC2)cc1	-3.64
Cc1cc2cc(CNC(=S)NC3CCCCC3)ccc2[nH]1	4.14
Cc1ccc(N2C(=O)N(CC(=O)Nc3ccc(C)cc3Cl)C(=O)C2C)cc1 (stereo unspecified)	-3.9
